Test [1] deals with ATP-dependent translocase ABCB1 (Homo sapiens) (UniProt P08183). Kind of test: MDR1 (ABCB1) efflux transporter inhibition, cell-based (AID 377). The following applies: MDR1-expressing cells, fluorescent substrate accumulation slope; stronger effect = higher value; concentration not given here.
A short description of test [2]: polyglutamine-triggered caspase-3 activation inhibitors, cell-based (AID 1583). As to conditions: polyglutamine-induced caspase-3 activation, cell assay; stronger effect = higher value;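 tested at 10 µM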.
Test [3] is described as follows: suppressors of polyQ aggregation in yeast, 75Q-TubU reporter (AID 1593). The following applies: Yeast 75Q polyglutamine aggregation reporter.
Test [4] can be described thus: rescue of polyQ-huntingtin neuronal dysfunction in worms, whole organism, C. elegans mechanosensory neurons, N-terminal huntingtin (AID 1599). The following applies: touch response, stronger effect = higher value.
The nature of test [5]: inhibitors of mitochondrial cytochrome c release, biochemical, purified mitochondria (AID 1603).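 Further: mouse liver mitochondria challenged with calcium chloride; signal normalized to the plate average as 100%.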 The following applies: stronger effect = lower value.
Test [6] is described as follows: inhibitors of polyQ protein aggregation (AID 1604). The following applies: polyglutamine-induced protein aggregation inhibition assay; stronger effect = higher value; tested at 2.5 µM.

Inconclusive results are not listed. For some of these results: Measured potencies and affinities stand elsewhere. Activity calls are given as the source filed them. No stated cut-off is given here; in the data, active means fluorescence slope change above about 50%; inconclusive means mostly about 31% to 49%; inactive means weaker than that.

ATP-dependent translocase ABCB1 (Homo sapiens), sequence (P08183 whole entry, looked up): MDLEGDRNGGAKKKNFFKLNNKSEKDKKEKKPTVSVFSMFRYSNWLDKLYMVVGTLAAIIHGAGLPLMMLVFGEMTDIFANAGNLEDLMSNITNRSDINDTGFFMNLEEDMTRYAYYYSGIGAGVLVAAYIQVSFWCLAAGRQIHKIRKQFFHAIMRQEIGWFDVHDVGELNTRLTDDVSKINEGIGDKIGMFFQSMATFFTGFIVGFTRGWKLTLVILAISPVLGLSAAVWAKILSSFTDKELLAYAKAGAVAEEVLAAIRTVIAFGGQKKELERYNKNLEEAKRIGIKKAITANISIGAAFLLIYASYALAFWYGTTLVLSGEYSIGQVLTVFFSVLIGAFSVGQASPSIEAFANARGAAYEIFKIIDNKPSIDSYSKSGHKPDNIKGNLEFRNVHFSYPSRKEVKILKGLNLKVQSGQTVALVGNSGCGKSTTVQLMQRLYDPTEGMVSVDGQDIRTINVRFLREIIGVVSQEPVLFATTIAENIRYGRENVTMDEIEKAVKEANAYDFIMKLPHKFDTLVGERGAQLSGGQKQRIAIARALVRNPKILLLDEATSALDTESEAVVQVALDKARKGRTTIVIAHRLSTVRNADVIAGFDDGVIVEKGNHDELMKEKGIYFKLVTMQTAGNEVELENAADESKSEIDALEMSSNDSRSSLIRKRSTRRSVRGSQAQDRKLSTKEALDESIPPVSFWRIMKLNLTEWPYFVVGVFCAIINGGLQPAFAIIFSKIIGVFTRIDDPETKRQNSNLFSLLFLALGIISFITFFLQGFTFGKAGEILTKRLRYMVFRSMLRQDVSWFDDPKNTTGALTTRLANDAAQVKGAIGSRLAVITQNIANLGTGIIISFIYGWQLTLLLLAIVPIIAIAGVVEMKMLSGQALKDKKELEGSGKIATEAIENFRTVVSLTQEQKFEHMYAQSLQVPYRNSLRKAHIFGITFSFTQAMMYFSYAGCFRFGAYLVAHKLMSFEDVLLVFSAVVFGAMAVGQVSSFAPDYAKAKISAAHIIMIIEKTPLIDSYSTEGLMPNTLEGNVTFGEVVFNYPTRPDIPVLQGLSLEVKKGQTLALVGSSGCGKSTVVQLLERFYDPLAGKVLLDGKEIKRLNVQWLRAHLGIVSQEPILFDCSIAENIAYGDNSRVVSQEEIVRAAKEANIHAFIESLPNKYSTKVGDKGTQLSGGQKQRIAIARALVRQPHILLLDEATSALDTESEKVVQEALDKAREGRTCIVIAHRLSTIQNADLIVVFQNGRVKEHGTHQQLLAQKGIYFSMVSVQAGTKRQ

On to `NCCCC[C@H](N[C@@H](CCc1ccccc1)C(=O)O)C(=O)N1CCC[C@H]1C(=O)O`, for which the fluorescence slope change in test [1] was 60.6% (active). Also, in test [2], the inhibition was -0.18%. In test [3], this compound yielded a score of 0.98. Besides, the rescue above control in test [4] was -7.67. Further, in test [5], the cytochrome c release ratio is 1.03. Further, the inhibition of aggregation in test [6] is 45.6%.

In the case of `CCn1cc(C(=O)O)c(=O)c2cc3c(cc21)OCO3`, the fluorescence slope change in test [1] was 56.5% (active). Further, in test [2], the inhibition is -14.8%. For the same compound, the score in test [3] was 1.16. In addition, the cytochrome c release ratio in test [5] came to 0.82. Also, the inhibition of aggregation in test [6] was 74.7%.

On to `CC(=O)OCC1=C(C(=O)O)N2C(=O)[C@@H](NC(=O)CSc3ccncc3)[C@H]2SC1`, for which, in test [1], the fluorescence slope change is 13.4% (inactive). For the same compound, in test [2], the inhibition was -8.64%. In test [3], this compound gave a score of 1.04. Besides, the rescue above control in test [4] was -6.1. Further, the cytochrome c release ratio in test [5] was 1.02. The inhibition of aggregation in test [6] came out at 71.9%.

Consider `Cc1ccnc(NS(=O)(=O)c2ccc(N)cc2)n1`, for which, in test [1], the fluorescence slope change was 18.7% (inactive). The inhibition in test [2] amounted to 3.68%. In addition, in test [3], the score stood at 0.98. Moreover, in test [4], the rescue above control is 11.1. Besides, the cytochrome c release ratio in test [5] is 0.88. Moreover, the inhibition of aggregation in test [6] worked out at 38%.

Turning to `Cc1ccccc1OCC(O)CO` (centres undefined), the fluorescence slope change in test [1] was 59.3% (active). Besides, in test [2], the inhibition came to 20.6%. Moreover, the score in test [3] was determined as 1.31. In addition, in test [4], the rescue above control was -6.62. The cytochrome c release ratio in test [5] came to 1.09. The same compound came in with an inhibition of aggregation in test [6] of 70.4%.

Consider `COc1ccc2c(c1)c(CC(=O)OCC(=O)O)c(C)n2C(=O)c1ccc(Cl)cc1`, for which the fluorescence slope change in test [1] is 79% (active). Moreover, in test [2], the inhibition was -2.12%. Further, the score in test [3] was 0.67. The compound further had a rescue above control in test [4] of 4.6. Besides, the cytochrome c release ratio in test [5] came out at 1.11. In test [6], this compound showed an inhibition of aggregation of 77.8%.

Consider `Cc1c(NC(=O)c2cccnc2)c(=O)n(-c2ccccc2)n1C`, for which, in test [1], the fluorescence slope change was 25.2% (inactive). In test [2], the inhibition turned out to be 13.7%. This compound displayed a score in test [3] of 1.39. Moreover, the rescue above control in test [4] is -0.65. Besides, in test [5], the cytochrome c release ratio came to 0.9. The compound also showed an inhibition of aggregation in test [6] of 85.9%.

With `Cc1c(N(C)CS(=O)(=O)O)c(=O)n(-c2ccccc2)n1C`, in test [1], the fluorescence slope change was 12.6% (inactive). For the same compound, in test [2], the inhibition is -33.9%. The compound also had a score in test [3] of 1.22. In test [4], this compound gave a rescue above control of 6.62. The cytochrome c release ratio in test [5] was 0.55. For the same compound, the inhibition of aggregation in test [6] came out at 94.4%.

Consider `O=C(O)c1ccccc1Nc1cccc(C(F)(F)F)c1`, for which, in test [1], the fluorescence slope change is 92.3% (active). Moreover, the inhibition in test [2] was -0.73%. The compound also registered a score in test [3] of -0.37. This compound also registered a rescue above control in test [4] of 3.52. Further, the cytochrome c release ratio in test [5] worked out at 1.3. In test [6], the inhibition of aggregation stood at 73.1%.

Take `CC(=O)Nc1ccc(O)cc1`: the fluorescence slope change in test [1] is 29.1% (inactive). The inhibition in test [2] is -1.78%. The score in test [3] worked out at 1.1. Further, the rescue above control in test [4] is 12.7. Besides, the cytochrome c release ratio in test [5] is 1.05. The inhibition of aggregation in test [6] amounted to 74.9%.

In the case of `C1CCC(C(CC2CCCCN2)C2CCCCC2)CC1` (centres undefined), the fluorescence slope change in test [1] is 352% (active). Besides, the inhibition in test [2] was found to be 57.7%. Also, the score in test [3] came to 0.35. This compound showed a rescue above control in test [4] of -18. The cytochrome c release ratio in test [5] turned out to be 1.56. This compound had an inhibition of aggregation in test [6] of 83.1%.

As for `C[N+](C)(C)CCOC(N)=O`, in test [1], the fluorescence slope change is 12.8% (inactive). In addition, the inhibition in test [2] came to 19.3%. Besides, the score in test [3] came out at 1.38. In test [4], this compound came in with a rescue above control of 2.63. For the same compound, in test [5], the cytochrome c release ratio was determined as 0.77. The compound further came in with an inhibition of aggregation in test [6] of 60.9%.

For the compound `NC(=NCCCCCCN=C(N)/N=C(\N)Nc1ccc(Cl)cc1)/N=C(\N)Nc1ccc(Cl)cc1`, the fluorescence slope change in test [1] is 250% (active). Moreover, the inhibition in test [2] was 66.8%. Further, the score in test [3] is 0.16. In test [4], this compound returned a rescue above control of 0. Besides, the cytochrome c release ratio in test [5] came out at 12.9. The compound also gave an inhibition of aggregation in test [6] of 79.3%.

Regarding `CO[C@]12C[C@@H](COC(=O)c3cncc(Br)c3)CN(C)[C@@H]1Cc1cn(C)c3cccc2c13`, the fluorescence slope change in test [1] is 159% (active). In addition, in test [2], the inhibition amounted to 2.79%. In addition, the score in test [3] was 0.99. This compound also had a rescue above control in test [4] of 12.5. The cytochrome c release ratio in test [5] turned out to be 0.85. The compound further gave an inhibition of aggregation in test [6] of 65.4%.

Take `Cc1cc(C(C)(C)C)cc(C)c1CC1=NCCN1`: in test [1], the fluorescence slope change was 26.6% (inactive). Also, the inhibition in test [2] was determined as 23.6%. This compound also came in with a score in test [3] of 1.63. The rescue above control in test [4] was -3.36. In addition, the cytochrome c release ratio in test [5] was found to be 1.05. In addition, the inhibition of aggregation in test [6] amounted to 63.4%.

Regarding `CO[C@@]1(NC(=O)CSCC#N)C(=O)N2C(C(=O)O)=C(CSc3nnnn3C)CS[C@@H]21`, the fluorescence slope change in test [1] was 20.3% (inactive).

For the compound `CCCCNc1ccc(C(=O)OCCN(C)C)cc1`, in test [2], the inhibition was found to be 3.42%. In test [3], this compound registered a score of 1.3. Also, the cytochrome c release ratio in test [5] is 0.87. Besides, the inhibition of aggregation in test [6] turned out to be 21.1%.

Values taken from PubChem BioAssay.
